Structures are written as SMILES. Where a name gives a salt, the structure may show the parent alone. A number with no mark means an inactive call.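 The calls were made as follows: active = AUC significantly below DMSO controls by Student t-fit with adjusted P under 0.01; inactive = not significantly reduced.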

26 molecules from the supplement of paper PMC12350171 can be followed below.

This assay concerns Haemophilus parainfluenzae. In words: growth AUC normalised to DMSO control (fraction of control); higher = less growth inhibition, active = hit call of the paper. To be noted: 20 µM. The gist of the method: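 For the AUC endpoint, growth curves were integrated by the trapezoidal rule up to the exponential-to-stationary transition and normalised to DMSO controls on the same plate. The curves came from OD578 readings taken hourly for 24 h, in three biological replicates. Pathogens had been passaged anaerobically twice and inoculated at an OD578 of 0.01 into pre-reduced mGAM plates carrying 20 μM compound and 1% DMSO, sealed with breathable membranes. Medium for Haemophilus parainfluenzae also contained hemin and NAD.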
For `CNC[C@H](O)[C@@H](O)[C@H](O)[C@H](O)CO` [Meglumine], the “growth AUC normalised to DMSO control” value is 1.05.

Consider `CCN(CC)C(=O)N1CCN(C)CC1` [Diethylcarbamazine citrate], for which the “growth AUC normalised to DMSO control” value was 0.978.

Take `COc1ccc(CC(C)NCC(O)c2ccc(O)c(NC=O)c2)cc1` (stereo unspecified) [Formoterol fumarate]: the “growth AUC normalised to DMSO control” value was 1.09.

On to `CC(C)/N=c1\cc2n(-c3ccc(Cl)cc3)c3ccccc3nc-2cc1Nc1ccc(Cl)cc1` [Clofazimine], for which the “growth AUC normalised to DMSO control” value is 1.

In the case of `Nc1ncnc2c1ncn2[C@@H]1O[C@H](CO)[C@@H](O)[C@@H]1O` [Vidarabine], the “growth AUC normalised to DMSO control” value was 0.96.

Regarding `CC(C)(C)NC[C@H](O)COc1nsnc1N1CCOCC1` [Timolol maleate salt], the “growth AUC normalised to DMSO control” value was 1.02.

Take `C[C@H](CCC(=O)O)[C@H]1CC[C@H]2[C@@H]3CC[C@@H]4C[C@H](O)CC[C@]4(C)[C@H]3CC[C@]12C` [Lithocholic acid]: the “growth AUC normalised to DMSO control” value is 1.04.

As for `Cc1c(C)c2c(c(C)c1O)CCC(C)(C(=O)O)O2` (stereo unspecified) [Trolox], the “growth AUC normalised to DMSO control” value is 1.

Consider `C=C1c2c(Cl)ccc(O)c2C(O)=C2C(=O)[C@]3(O)C(O)=C(C(N)=O)C(=O)[C@@H](N(C)C)[C@@H]3[C@@H](O)[C@H]12.O=C(O)c1cc(S(=O)(=O)O)ccc1O` [Meclocycline sulfosalicylate], for which the “growth AUC normalised to DMSO control” value is 0.0341 (active).

For the molecule `COc1c(N2C[C@@H]3CCCN[C@@H]3C2)c(F)cc2c(=O)c(C(=O)O)cn(C3CC3)c12` [Moxifloxacin], the “growth AUC normalised to DMSO control” value is 0.0254 (active).

Take `C=CCc1ccccc1OCC(O)CNC(C)C` (stereo unspecified) [Alprenolol hydrochloride]: the “growth AUC normalised to DMSO control” value is 1.06.

In the case of `CC(C[N+](C)(C)C)OC(N)=O` (stereo unspecified) [Bethanechol chloride], the “growth AUC normalised to DMSO control” value was 1.

For the molecule `Fc1ccc(C(c2ccc(F)cc2)N2CCN(C/C=C/c3ccccc3)CC2)cc1` [Flunarizine dihydrochloride], the “growth AUC normalised to DMSO control” value is 0.97.

As to `COCCCOc1ccnc(C[S+]([O-])c2nc3ccccc3[nH]2)c1C` (stereo unspecified) [Rabeprazole sodium salt], the “growth AUC normalised to DMSO control” value was 0.985.

As for `C#C[C@]1(O)CC[C@H]2[C@@H]3CCC4=CC(=O)CC[C@@H]4[C@H]3CC[C@@]21C` [Norethindrone], the “growth AUC normalised to DMSO control” value was 0.989.

On to `NS(=O)(=O)c1cc2c(cc1Cl)NC(C(Cl)Cl)NS2(=O)=O` (stereo unspecified) [Trichlormethiazide], for which the “growth AUC normalised to DMSO control” value was 1.01.

For `CCCC(=O)Nc1ccc(OCC(O)CNC(C)C)c(C(C)=O)c1` (stereo unspecified) [Acebutolol hydrochloride], the “growth AUC normalised to DMSO control” value is 1.03.

As to `Oc1ncnc2[nH]ncc12` [Allopurinol], the “growth AUC normalised to DMSO control” value was 1.01.

For the molecule `Nc1nc(=S)c2ncn([C@@H]3O[C@H](CO)[C@@H](O)[C@H]3O)c2[nH]1` [Thioguanosine], the “growth AUC normalised to DMSO control” value was 0.973.

With `Cc1cc(/C=C/c2ccc3cc(N(C)C)ccc3[n+]2C)c(C)n1-c1ccccc1` [Pyrvinium pamoate], the “growth AUC normalised to DMSO control” value is 1.06.

As for `CC1(C)S[C@@H]2[C@H](NC(=O)[C@H](N)c3ccccc3)C(=O)N2[C@H]1C(=O)O` [Ampicillin trihydrate], the “growth AUC normalised to DMSO control” value was 0.0576 (active).

With `CCN(CC)CCOC(=O)C(c1ccccc1)C1CCCCC1` (stereo unspecified) [Drofenine hydrochloride], the “growth AUC normalised to DMSO control” value is 0.992.

As for `CCN(CC)CCNC(C(=O)OCCC(C)C)c1ccccc1` (stereo unspecified) [Camylofine chlorhydrate], the “growth AUC normalised to DMSO control” value is 0.98.

As for `CO[C@H]1/C=C/O[C@@]2(C)Oc3c(C)c(O)c4c(O)c(c5c(nc6cc(C)ccn65)c4c3C2=O)NC(=O)/C(C)=C\C=C\[C@H](C)[C@H](O)[C@@H](C)[C@@H](O)[C@@H](C)[C@H](OC(C)=O)[C@@H]1C` [Rifaximin], the “growth AUC normalised to DMSO control” value is 0.026 (active).

For the molecule `C[C@@H]1CN(c2c(F)c(N)c3c(=O)c(C(=O)O)cn(C4CC4)c3c2F)C[C@H](C)N1` [Sparfloxacin], the “growth AUC normalised to DMSO control” value was 0.0765 (active).

Take `CC(C)(C)NCC(O)COc1cccc2c1CC(O)C(O)C2` (stereo unspecified) [Nadolol]: the “growth AUC normalised to DMSO control” value is 1.
